Experimental findings from paper PMC9838217, “Structure of SALL4 zinc finger domain reveals link between AT-rich DNA binding and Okihiro syndrome” are described below.

Where a chain is given by its changes, count along the chain named.

Holding throughout (assay): HT-SELEX; high values mean tight binding
Common to all, as to conditions: protein: recombinant; vector His6-GST; dsDNA, one strand shown

In one assay the target is T1, SALL4 ZFC4 WT (HT-SELEX) (Mus musculus, UniProt Q8BX22 870-940).
T1 sequence: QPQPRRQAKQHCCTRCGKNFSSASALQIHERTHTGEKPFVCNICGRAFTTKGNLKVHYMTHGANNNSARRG
In a few lines:
(§1)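 Binding signal is expressed as fold change in each canonical k-mer's read fraction over the initial random library. To obtain it, 1 µg of purified recombinant mouse SALL4 zinc finger cluster 4 (residues 870–940) was incubated for 10 min at room temperature with library DNA (1.5 µg first cycle, 200 ng later cycles) in 100 µl of 10 mM Tris–HCl pH 7.5, 50 mM NaCl, poly(dI-dC) and DTT. Ni2+ bead-captured complexes went through washing, PCR amplification and reselection for up to 6 cycles, in triplicate, before MiSeq sequencing and scanning for 6-mers.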

Assay [1] deals with T2, SALL4 ZFC4 R900W (HT-SELEX) (Mus musculus, UniProt Q8BX22 870-940, R900W).
T2 sequence: T1 sequence with R31W
The gist of the method:
as §1

The target of assay [2] is T3, SALL4 ZFC4 G921D (HT-SELEX) (Mus musculus, UniProt Q8BX22 870-940, G921D).
T3 sequence: T1 sequence with G52D
The gist of the method: as §1

Consider ATCTAC, for which the values for the binding signal (in the assay with SALL4 ZFC4 WT (HT-SELEX); in assay [1]; in assay [2]) were 1.31 ± 0.0255 fold-change vs cycle 0, 1.41 ± 0.0427 fold-change vs cycle 0 and 1.38 ± 0.0966 fold-change vs cycle 0, respectively.
In the case of CTAGAC, the binding signal with SALL4 ZFC4 WT (HT-SELEX) came to 0.775 ± 0.0462 fold-change vs cycle 0; in assay [1] it was 0.888 ± 0.0389 fold-change vs cycle 0; in assay [2], 0.932 ± 0.00894 fold-change vs cycle 0.
For the sequence GGGACA, the binding signal amounted to 0.383 ± 0.0239 fold-change vs cycle 0 with SALL4 ZFC4 WT (HT-SELEX), 0.458 ± 0.0236 fold-change vs cycle 0 in assay [1] and 0.564 ± 0.0569 fold-change vs cycle 0 in assay [2].
For AATAGA, the binding signal in the assay with SALL4 ZFC4 WT (HT-SELEX) was found to be 2.12 ± 0.0946 fold-change vs cycle 0; in assay [1], 2.06 ± 0.0912 fold-change vs cycle 0; in assay [2] it was 1.79 ± 0.161 fold-change vs cycle 0.
Taken in the same sequence, the figures for CGAATC were 0.662 ± 0.00887 fold-change vs cycle 0, 0.742 ± 0.0291 fold-change vs cycle 0 and 0.827 ± 0.0621 fold-change vs cycle 0.
AGAAAG: the binding signal with SALL4 ZFC4 WT (HT-SELEX) was 1.31 ± 0.0378 fold-change vs cycle 0; in assay [1], 1.52 ± 0.0945 fold-change vs cycle 0; in assay [2], 1.36 ± 0.112 fold-change vs cycle 0.
For TAATCA, the results for the binding signal (with SALL4 ZFC4 WT (HT-SELEX); in assay [1]; in assay [2]) were 2.37 ± 0.116 fold-change vs cycle 0, 2.13 ± 0.0839 fold-change vs cycle 0 and 1.88 ± 0.168 fold-change vs cycle 0, respectively.
As to TATCGA, the binding signal with SALL4 ZFC4 WT (HT-SELEX) amounted to 1.23 ± 0.0345 fold-change vs cycle 0; in assay [1] it was 1.2 ± 0.0508 fold-change vs cycle 0; in assay [2], 1.22 ± 0.03 fold-change vs cycle 0.
For CTGCTA the same measures were 0.699 ± 0.028 fold-change vs cycle 0, 0.757 ± 0.0335 fold-change vs cycle 0 and 0.816 ± 0.0523 fold-change vs cycle 0.
As for GGATAC, the binding signal with SALL4 ZFC4 WT (HT-SELEX) turned out to be 0.871 ± 0.0477 fold-change vs cycle 0; in assay [1], 1.02 ± 0.0352 fold-change vs cycle 0; in assay [2], 1.03 ± 0.0426 fold-change vs cycle 0.
For CCACGA the same measures were 0.33 ± 0.0384 fold-change vs cycle 0, 0.407 ± 0.011 fold-change vs cycle 0 and 0.515 ± 0.0508 fold-change vs cycle 0.
Regarding ACGATG, the binding signal in the assay with SALL4 ZFC4 WT (HT-SELEX) amounted to 0.719 ± 0.0288 fold-change vs cycle 0; in assay [1] it was 0.794 ± 0.00845 fold-change vs cycle 0; in assay [2], 0.87 ± 0.00912 fold-change vs cycle 0.
For AGCTTC the same measures were 0.709 ± 0.0328 fold-change vs cycle 0, 0.839 ± 0.0164 fold-change vs cycle 0 and 0.895 ± 0.0229 fold-change vs cycle 0.
Taken in the same sequence, the figures for GCTAAA were 0.898 ± 0.0417 fold-change vs cycle 0, 1 ± 0.0491 fold-change vs cycle 0 and 1.03 ± 0.0278 fold-change vs cycle 0.
As to AAACAC, the results for the binding signal (in the assay with SALL4 ZFC4 WT (HT-SELEX); in assay [1]; in assay [2]) were 1.06 ± 0.0292 fold-change vs cycle 0, 1.16 ± 0.0244 fold-change vs cycle 0 and 1.189 ± 0.0109 fold-change vs cycle 0, respectively.
Taken in the same sequence, the figures for AATGCT were 1.15 ± 0.0126 fold-change vs cycle 0, 1.19 ± 0.0201 fold-change vs cycle 0 and 1.225 ± 0.011 fold-change vs cycle 0.
Consider AAAGGG, for which the binding signal was 0.754 ± 0.0569 fold-change vs cycle 0 with SALL4 ZFC4 WT (HT-SELEX), 0.891 ± 0.0422 fold-change vs cycle 0 in assay [1] and 0.879 ± 0.0118 fold-change vs cycle 0 in assay [2].
Take ATGTAC: the values for the binding signal (with SALL4 ZFC4 WT (HT-SELEX); in assay [1]; in assay [2]) were 1.295 ± 0.0117 fold-change vs cycle 0, 1.38 ± 0.0189 fold-change vs cycle 0 and 1.32 ± 0.0512 fold-change vs cycle 0, respectively.
As to ACGAGG, the values for the binding signal (with SALL4 ZFC4 WT (HT-SELEX); in assay [1]; in assay [2]) were 0.436 ± 0.0164 fold-change vs cycle 0, 0.534 ± 0.018 fold-change vs cycle 0 and 0.618 ± 0.0579 fold-change vs cycle 0, respectively.
Consider AGCTAC, for which the binding signal with SALL4 ZFC4 WT (HT-SELEX) was determined as 0.674 ± 0.0463 fold-change vs cycle 0; in assay [1] it was 0.7802 ± 0.0018 fold-change vs cycle 0; in assay [2], 0.874 ± 0.026 fold-change vs cycle 0.
Turning to ATTATG, the binding signal in the assay with SALL4 ZFC4 WT (HT-SELEX) is 2.78 ± 0.17 fold-change vs cycle 0; in assay [1], 1.94 ± 0.0249 fold-change vs cycle 0; in assay [2] it was 1.74 ± 0.121 fold-change vs cycle 0.
On to CAAACC, for which the figures for the binding signal (with SALL4 ZFC4 WT (HT-SELEX); in assay [1]; in assay [2]) were 0.669 ± 0.0487 fold-change vs cycle 0, 0.765 ± 0.014 fold-change vs cycle 0 and 0.864 ± 0.0462 fold-change vs cycle 0, respectively.
For CCATCG the same measures were 0.385 ± 0.00824 fold-change vs cycle 0, 0.438 ± 0.0205 fold-change vs cycle 0 and 0.557 ± 0.0511 fold-change vs cycle 0.
Taken in the same sequence, the figures for TGCACA were 0.529 ± 0.0293 fold-change vs cycle 0, 0.586 ± 0.0273 fold-change vs cycle 0 and 0.698 ± 0.0457 fold-change vs cycle 0.
Consider AAAACG, for which the binding signal with SALL4 ZFC4 WT (HT-SELEX) came to 0.821 ± 0.0591 fold-change vs cycle 0; in assay [1], 0.931 ± 0.0404 fold-change vs cycle 0; in assay [2] it was 0.972 ± 0.016 fold-change vs cycle 0.
With TGTTAA, the binding signal in the assay with SALL4 ZFC4 WT (HT-SELEX) worked out at 1.94 ± 0.0917 fold-change vs cycle 0; in assay [1] it was 2 ± 0.113 fold-change vs cycle 0; in assay [2], 1.77 ± 0.143 fold-change vs cycle 0.
For GGGAAC the same measures were 0.517 ± 0.0146 fold-change vs cycle 0, 0.591 ± 0.0347 fold-change vs cycle 0 and 0.653 ± 0.041 fold-change vs cycle 0.
Taken in the same sequence, the figures for AATCCG were 0.616 ± 0.0217 fold-change vs cycle 0, 0.698 ± 0.0254 fold-change vs cycle 0 and 0.798 ± 0.0327 fold-change vs cycle 0.
Consider AATTAG, for which the values for the binding signal (with SALL4 ZFC4 WT (HT-SELEX); in assay [1]; in assay [2]) were 1.92 ± 0.0642 fold-change vs cycle 0, 1.97 ± 0.0604 fold-change vs cycle 0 and 1.75 ± 0.104 fold-change vs cycle 0, respectively.
Taken in the same sequence, the figures for AAAGTT were 1.85 ± 0.124 fold-change vs cycle 0, 1.9 ± 0.107 fold-change vs cycle 0 and 1.7 ± 0.189 fold-change vs cycle 0.
